# Reference: PubChem BioAssay (NCATS)
# Results filed as inconclusive are left out. Where a call stands in place of a potency, no number is given. Activity calls are given as the source filed them. Unless noted, the call rests on the fitted dose curve; in most records, active means well fitted curve in the direction sought with a large enough effect; inconclusive means small, poorly fitted or top-dose-only effect, or another doubt; inactive means no such curve, though single readings can be large; an effect the other way counts as inactive or inconclusive.
# Columns and labels:
# [1] = Cell Viability - LYMP2-012 (AID 982);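 further: cellular ATP by luciferase luminescence where a drop means cytotoxicity; cells exposed to compound for one day before reading; nearly all actives have a fitted effect of over 55% in size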
# [2] = Cell Viability - LYMP2-014 (AID 983); further: series mostly up to about 92 µM; nearly all actives have a fitted effect of over 50% in size
# Procedure, shortened: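 Luminescent ATP signal (CellTiter-Glo, 30 min at room temperature) serves as the viability read-out after 24 hr compound exposure at 37 C. Cells were seeded at 2500 per well and settled 5 hr beforehand.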
# [3] = Cell Viability - LYMP2-016 (AID 984);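 further: cells exposed to compound for 24 hours at 37 °C; nearly all actives have a fitted effect of over 55% in size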
# Procedure, shortened: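 Cytotoxicity was scored by luminescent ATP content (CellTiter-Glo) after 24 h compound exposure at 37 C of a human lymphoblastoid line at 2500 cells/well. Concentration-response data were fitted to the Hill equation for AC50.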
# [4] = Cell Viability - LYMP2-018 (AID 985); further: nearly all actives have a fitted effect of over 50% in size
# Procedure, shortened: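 Luminescent ATP signal (CellTiter-Glo, read after 30 min at room temperature) reports viable cells after 24 hr compound treatment at 37 C. Concentration-response data were fitted to the standard Hill equation for AC50.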
# [5] = Cell Viability - LYMP2-020 (AID 986); further: series mostly up to about 92 µM; nearly all actives have a fitted effect of over 55% in size
# Procedure, shortened: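 Luminescent ATP signal (CellTiter-Glo, 30 min at room temperature) is the read-out after 24 h compound treatment of lymphoblastoid cells at 37 C. AC50 values come from Hill-equation fits across concentrations.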
# [6] = Cell Viability - LYMP2-022 (AID 987); further: nearly all actives have a fitted effect of over 55% in size
# Procedure, shortened: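 qHTS: human lymphoblastoid cells 2500/well; 5 hr 37 C; cpd added; 24 hr 37 C; CellTiter-Glo, 30 min RT; luminescence. AC50 via Hill fit; tetraoctylammonium bromide positive ctrl.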
# [7] = Cell Viability - LYMP2-024 (AID 988); further: nearly all actives have a fitted effect of over 60% in size
# Procedure, shortened: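 Steps: seed 2500 cells/well, 5 hr 37 C; add compound, 24 hr 37 C; add CellTiter-Glo, 30 min room temperature; read luminescence. AC50 derived by Hill modelling of concentration-dependent ATP loss.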
# [8] = Cell Viability - LYMP2-026 (AID 989); further: nearly all actives have a fitted effect of over 50% in size
# Procedure, shortened: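 Luminescent ATP signal (CellTiter-Glo, 30 min room temperature) measures viable lymphoblastoid cells after 24 hr compound treatment at 37 C. Decreased ATP reflects acute toxicity; AC50 values come from Hill-equation modeling.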
# [9] = Cell Viability - LYMP1-002 - Assay at 24 hr (AID 993)
# Procedure, shortened: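 Cells plated 2500/well, 5 hr 37 C; compounds added, 24 hr 37 C; CellTiter-Glo added, 30 min RT; luminescence read. Tetraoctylammonium bromide positive control. Hill-equation AC50.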
# [10] = Cell Viability - LYMP1-002 - Assay at 40 hr (AID 994); further: nearly all actives have a fitted effect of over 60% in size
# Procedure, shortened: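 Luminescent ATP signal served as the viability readout, with decreases taken as toxicity. Cells were treated with compounds across a concentration range for 40 hours at 37 C, and AC50 values came from standard Hill modeling.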
# [11] = qHTS Assay for Identification of Small Molecule Inducers of Hypoxia Response (AID 2120; active means well fitted curve in the direction sought with a large enough effect in the signal ratio, with a control signal flat, not every such curve was filed as active; the % refers to the signal ratio)
# Procedure, shortened: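 ME-180 HRE-bla cells plated in Opti-MEM/0.5% dialyzed FBS, rested 4-5 h, then dosed with compound titrations by pin tool. After 17 h at 37 degrees C, CCF4 dye loaded 2.5 h at RT; 460/530 nm ratio gave %Activity and AC50.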
# [12] = target: Estrogen receptor (Homo sapiens) (UniProt P03372); assay: qHTS assay for small molecule antagonists of estrogen receptor alpha signaling (AID 588513; active means well fitted curve in the direction sought with a large enough effect in the signal ratio, with a control signal flat, not every such curve was filed as active; the % refers to the signal ratio)
# Procedure, shortened: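 Antagonist mode: inhibition of 0.5 nM 17-beta-estradiol-driven beta-lactamase reporter in HEK 293 ER-alpha-UAS-bla cells, 18 h at 37C, CCF4 readout after 2 h at RT. Normalised to estradiol and DMSO; titration fitted to Hill.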
# [13] = target: Estrogen receptor (Homo sapiens) (UniProt P03372); assay: qHTS assay for small molecule agonists of estrogen receptor alpha signaling (AID 588514; calls by dose curve; further: nearly all actives have a fitted effect of over 70% in size)
# Procedure, shortened: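 Cells were plated at 5000/well, incubated 4 hrs at 37 C, dosed with compound titration series, incubated 18 hrs at 37 C, loaded with CCF4 dye for 2 hrs at RT, then fluorescence was read.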
# [14] = target: Glucocorticoid receptor (Homo sapiens) (UniProt P04150); assay: qHTS assay for small molecule agonists of glucocorticoid receptor signaling (AID 588532; active means well fitted curve in the direction sought with a large enough effect in the signal ratio, with a control signal flat; the % refers to the signal ratio); details: HeLa MMTV-bla, beta-lactamase ratio, agonist, 18 h; stronger effect = higher value; percent of dexamethasone control, DMSO zero
# Procedure, shortened: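 Cells were plated and rested 3-5 h at 37 C, compounds were added in titration and incubated 18 h, then CCF4 substrate was loaded for 2 h at RT before reading blue/green fluorescence. EC50 came from Hill-equation fitting.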
# [15] = target: Glucocorticoid receptor (Homo sapiens) (UniProt P04150); assay: qHTS assay for small molecule antagonists of glucocorticoid receptor signaling (AID 588533; active means well fitted inhibition curve with a large enough effect in the signal ratio, with a control signal flat, not every such curve was filed as active; the % refers to the signal ratio;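 further: cells stimulated with 2 nM dexamethasone as agonist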)
# Procedure, shortened: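 Antagonist-mode qHTS: compound titrations added to GRE-bla HeLa cells, then dexamethasone 2 nM final; 18 h, 37 C. CCF4 FRET fluorescence normalized to dexamethasone and DMSO; IC50 from Hill fit.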
# [16] = qHTS assay for small molecule agonists of retinoid X receptor alpha signaling (AID 588544); details: HEK293T RXRa-UAS-bla, beta-lactamase reporter, 18 h; 530 nm emission
# [17] = target: Thyroid hormone receptor beta (Homo sapiens) (UniProt P10828); assay: qHTS assay for small molecule agonists of thyroid hormone receptor beta signaling (AID 588545; calls by dose curve)
# Procedure, shortened: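 Efficacy and EC50 values derive from Hill fits of qHTS titration data, normalized to 10 nM T3 and DMSO-only wells. HEK 293 reporter cells were stimulated for 18 hrs at 37 C, with beta-lactamase activity measured by CCF4 fluorescence.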
# [18] = qHTS assay for small molecule antagonists of retinoid X receptor alpha signaling (AID 588546; active means well fitted inhibition curve with a large enough effect in the signal ratio, with a control signal flat, not every such curve was filed as active; the % refers to the signal ratio;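 further: cells stimulated with 9-cis-retinoic acid as agonist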); details: HEK293T RXRa-UAS-bla, beta-lactamase ratio, antagonist mode; measured here: W530 green channel, cytotoxicity proxy
# Procedure, shortened: (§1)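 Beta-lactamase reporter inhibition, read as CCF4 fluorescence ratio (ex 405, em 460/530 nm) after 2 h at RT. HEK293T UAS-bla cells, 2500/well, were stimulated with 9-cis-RA at 500 or 100 nM final alongside test compound for 18 h at 37 C.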
# [19] = target: Retinoic acid receptor RXR-alpha (Homo sapiens) (UniProt P19793); assay: as above; details: HEK293T RXRa-UAS-bla, beta-lactamase ratio, antagonist mode
# Procedure, shortened: as §1
# [20] = target: Thyroid hormone receptor beta (Homo sapiens) (UniProt P10828); assay: qHTS assay for small molecule antagonists of thyroid hormone receptor beta signaling (AID 588547; active means well fitted inhibition curve with a large enough effect in the signal ratio, with a control signal flat, not every such curve was filed as active; the % refers to the signal ratio;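 further: cells stimulated with 0.4 nM T3 agonist during compound exposure; series mostly up to about 77 µM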); details: TR-UAS-bla HEK293, beta-lactamase ratio, antagonist mode, 18 h
# Procedure, shortened: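 TR-UAS-bla GripTite HEK293 cells in 2% charcoal/dextran FBS medium; compounds 0.59 nM to 92 uM with T3 at 0.4nM final, 18 h at 37 C. Beta-lactamase read by CCF4 fluorescence (460/530 nm); Hill fits gave IC50 and efficacy.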
# [21] = target: Voltage-gated inwardly rectifying potassium channel KCNH2 (Homo sapiens) (UniProt Q12809); assay: qHTS Assay for Small Molecule Inhibitors of the Human hERG Channel Activity (AID 588834);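 further: top concentration of the series differs between compounds; lower thallium flux fluorescence means stronger hERG block; nearly all actives have a fitted effect of over 50% in size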
# Procedure, shortened: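 Kinetic FDSS fluorescence; U2OS + hERG BacMam (~100 virus particles/cell); FluxOR Tl+ flux; ~10 min cpd; AC50 (Hill).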
# [22] = qHTS assay for small molecule activators of the p53 signaling pathway (AID 651743; active means well fitted activation curve with a large enough effect in the signal ratio, not every such curve was filed as active; the % refers to the signal ratio; further: series mostly up to about 92 µM); details: HCT-116 p53RE-bla, beta-lactamase FRET ratio, 16 h; activation: stronger effect = higher value
# Procedure, shortened: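 p53RE-bla HCT-116 cells carrying a beta-lactamase reporter under p53 response elements were exposed to compounds for 16 hours at 37 C. Reporter activity read as fluorescence after 2 hours at room temperature with LiveBLAzer B/G FRET substrate.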
# [23] = qHTS assay for small molecule activators of the nuclear factor-kappa B (NF-kB) signaling pathway (AID 651749; active means well fitted activation curve with a large enough effect in the signal ratio; the % refers to the signal ratio; further: series mostly up to about 77 µM); details: NF-kB-bla ME-180 cells, beta-lactamase FRET ratio, 16 h; stronger effect = higher value
# Procedure, shortened: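 NF-kB-bla ME-180 cells carrying a beta-lactamase reporter under an NF-kB response element, 2,000 cells/well, exposed to compound for 16 hr at 37C; FRET-based beta-lactamase fluorescence read-out of pathway activation.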
# [24] = qHTS assay for small molecule disruptors of the mitochondrial membrane potential - 1 hr assay (AID 651754; calls by dose curve; further: nearly all actives have a fitted effect of over 35% in size)
# Procedure, shortened: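 HepG2, 2,000 cells/well, overnight attachment; cpd or DMSO 1 hr, 37C/5% CO2; Mito-MPS dye 30 min, 37C; fluorescence monomer (490/535) and aggregate (540/590).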
# Sequence of Estrogen receptor (Homo sapiens) (P03372 whole entry, looked up): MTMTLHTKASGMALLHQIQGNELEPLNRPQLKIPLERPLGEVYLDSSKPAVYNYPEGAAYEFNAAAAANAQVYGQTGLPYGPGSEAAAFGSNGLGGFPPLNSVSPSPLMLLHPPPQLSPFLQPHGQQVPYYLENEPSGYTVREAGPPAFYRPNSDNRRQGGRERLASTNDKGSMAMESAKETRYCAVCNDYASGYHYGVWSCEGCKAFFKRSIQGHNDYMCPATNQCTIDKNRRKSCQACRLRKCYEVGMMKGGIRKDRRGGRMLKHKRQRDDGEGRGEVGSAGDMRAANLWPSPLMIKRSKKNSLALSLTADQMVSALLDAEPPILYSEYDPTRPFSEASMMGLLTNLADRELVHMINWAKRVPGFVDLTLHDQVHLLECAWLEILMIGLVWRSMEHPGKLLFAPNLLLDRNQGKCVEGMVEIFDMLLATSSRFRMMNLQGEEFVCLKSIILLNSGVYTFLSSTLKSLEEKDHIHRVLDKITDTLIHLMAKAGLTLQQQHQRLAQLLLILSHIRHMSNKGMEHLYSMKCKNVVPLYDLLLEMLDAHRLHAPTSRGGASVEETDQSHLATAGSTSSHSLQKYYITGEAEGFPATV
# Sequence of Glucocorticoid receptor (Homo sapiens) (P04150 whole entry, looked up): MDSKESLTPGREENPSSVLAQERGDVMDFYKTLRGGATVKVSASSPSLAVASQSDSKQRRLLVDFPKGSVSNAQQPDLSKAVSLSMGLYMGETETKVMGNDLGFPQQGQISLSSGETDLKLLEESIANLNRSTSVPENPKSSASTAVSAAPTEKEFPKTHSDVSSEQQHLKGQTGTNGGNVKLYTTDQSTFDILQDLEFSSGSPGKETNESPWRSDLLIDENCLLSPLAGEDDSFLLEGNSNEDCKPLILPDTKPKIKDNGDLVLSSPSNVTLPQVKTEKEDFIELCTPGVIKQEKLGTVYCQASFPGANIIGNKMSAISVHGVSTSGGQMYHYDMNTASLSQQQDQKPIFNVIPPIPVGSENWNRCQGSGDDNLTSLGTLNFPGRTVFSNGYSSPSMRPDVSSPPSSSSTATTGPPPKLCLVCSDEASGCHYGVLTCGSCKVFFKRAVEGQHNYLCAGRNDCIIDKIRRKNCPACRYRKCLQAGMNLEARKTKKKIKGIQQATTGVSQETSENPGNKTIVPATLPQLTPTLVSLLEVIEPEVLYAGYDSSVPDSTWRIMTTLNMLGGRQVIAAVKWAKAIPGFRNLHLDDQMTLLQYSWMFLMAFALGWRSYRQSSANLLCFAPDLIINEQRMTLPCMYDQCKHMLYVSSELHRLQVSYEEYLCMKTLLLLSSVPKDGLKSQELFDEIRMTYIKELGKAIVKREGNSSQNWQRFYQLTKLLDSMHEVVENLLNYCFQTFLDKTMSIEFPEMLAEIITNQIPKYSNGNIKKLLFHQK
# Sequence of Thyroid hormone receptor beta (Homo sapiens) (P10828 whole entry, looked up): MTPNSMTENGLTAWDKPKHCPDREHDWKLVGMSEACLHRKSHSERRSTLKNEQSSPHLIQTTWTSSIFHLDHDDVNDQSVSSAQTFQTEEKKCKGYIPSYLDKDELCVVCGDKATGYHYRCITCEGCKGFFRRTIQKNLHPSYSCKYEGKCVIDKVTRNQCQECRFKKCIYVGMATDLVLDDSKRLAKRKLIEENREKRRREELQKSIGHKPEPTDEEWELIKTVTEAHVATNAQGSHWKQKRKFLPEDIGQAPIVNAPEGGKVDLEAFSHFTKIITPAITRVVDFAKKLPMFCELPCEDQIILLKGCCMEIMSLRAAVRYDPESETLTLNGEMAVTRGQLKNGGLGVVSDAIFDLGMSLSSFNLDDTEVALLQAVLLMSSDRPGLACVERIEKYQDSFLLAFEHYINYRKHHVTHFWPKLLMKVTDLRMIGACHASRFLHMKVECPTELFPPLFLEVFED
# Sequence of Voltage-gated inwardly rectifying potassium channel KCNH2 (Homo sapiens) (Q12809 whole entry, looked up): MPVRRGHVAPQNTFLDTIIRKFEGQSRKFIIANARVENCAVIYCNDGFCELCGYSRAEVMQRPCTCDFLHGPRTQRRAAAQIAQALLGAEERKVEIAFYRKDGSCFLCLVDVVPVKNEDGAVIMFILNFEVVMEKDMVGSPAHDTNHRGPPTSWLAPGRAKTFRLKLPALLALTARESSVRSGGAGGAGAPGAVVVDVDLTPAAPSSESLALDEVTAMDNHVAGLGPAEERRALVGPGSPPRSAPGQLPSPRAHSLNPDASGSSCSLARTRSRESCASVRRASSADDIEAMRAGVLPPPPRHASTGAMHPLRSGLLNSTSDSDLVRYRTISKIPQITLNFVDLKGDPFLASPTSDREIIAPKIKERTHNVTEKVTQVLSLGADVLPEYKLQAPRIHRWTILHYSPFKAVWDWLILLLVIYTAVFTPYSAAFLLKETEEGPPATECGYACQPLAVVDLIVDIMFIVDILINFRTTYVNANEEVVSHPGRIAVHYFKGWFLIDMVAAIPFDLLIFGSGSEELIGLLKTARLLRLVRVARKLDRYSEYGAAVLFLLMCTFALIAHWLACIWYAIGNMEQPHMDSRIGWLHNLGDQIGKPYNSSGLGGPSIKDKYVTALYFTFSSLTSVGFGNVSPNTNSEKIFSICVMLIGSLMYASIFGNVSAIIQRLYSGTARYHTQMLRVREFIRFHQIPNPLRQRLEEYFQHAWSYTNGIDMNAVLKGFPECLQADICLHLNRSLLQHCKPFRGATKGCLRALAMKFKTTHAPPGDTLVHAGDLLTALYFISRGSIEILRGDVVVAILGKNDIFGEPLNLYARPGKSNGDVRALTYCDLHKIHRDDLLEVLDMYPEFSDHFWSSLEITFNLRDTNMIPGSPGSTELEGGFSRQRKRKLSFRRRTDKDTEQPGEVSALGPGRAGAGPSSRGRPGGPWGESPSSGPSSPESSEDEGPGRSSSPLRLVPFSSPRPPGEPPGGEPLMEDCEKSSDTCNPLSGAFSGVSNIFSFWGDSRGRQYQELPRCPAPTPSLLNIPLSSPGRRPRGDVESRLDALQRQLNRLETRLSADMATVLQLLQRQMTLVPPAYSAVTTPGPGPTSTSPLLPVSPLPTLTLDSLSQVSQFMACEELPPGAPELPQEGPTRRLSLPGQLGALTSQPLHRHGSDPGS
# Sequence of Retinoic acid receptor RXR-alpha (Homo sapiens) (P19793 whole entry, looked up): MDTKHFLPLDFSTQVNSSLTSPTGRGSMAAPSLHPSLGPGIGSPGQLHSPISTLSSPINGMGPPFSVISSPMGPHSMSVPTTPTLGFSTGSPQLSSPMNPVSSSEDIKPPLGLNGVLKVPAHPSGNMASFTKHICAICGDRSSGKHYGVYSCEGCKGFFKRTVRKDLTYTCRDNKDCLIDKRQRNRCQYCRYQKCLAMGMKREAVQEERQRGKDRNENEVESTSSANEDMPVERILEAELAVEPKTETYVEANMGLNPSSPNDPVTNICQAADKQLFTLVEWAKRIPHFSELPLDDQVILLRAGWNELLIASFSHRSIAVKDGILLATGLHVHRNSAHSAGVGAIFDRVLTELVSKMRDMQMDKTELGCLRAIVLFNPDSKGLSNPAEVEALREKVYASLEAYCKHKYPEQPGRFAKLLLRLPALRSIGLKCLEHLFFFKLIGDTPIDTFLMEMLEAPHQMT
compound,measurement,setting,value
C=C(C)C1CC=C(C)C(O)C1 (centres undefined),Potency,[1],inactive
same,Potency,[2],inactive
same,Potency,[3],inactive
same,Potency,[4],inactive
same,Potency,[5],inactive
same,Potency,[6],inactive
same,Potency,[7],inactive
same,Potency,[8],inactive
same,Potency,[9],inactive
same,Potency,[10],inactive
same,outcome,[11],inactive
same,Potency,[12],inactive
same,Potency,[13],inactive
same,activation,[14],0.682% (inactive)
same,Potency,[15],inactive
same,max response,[16],-1.36%
same,outcome,[17],inactive
same,max response,[18],-6.28%
same,max response,[19],5.08% (inactive)
same,activity change % (negative = inhibition),[20],0.818% (inactive)
same,Potency,[21],inactive
same,activation,[22],-1.04% (inactive)
same,activation,[23],-0.16% (inactive)
same,Potency,[24],inactive
